Measurements reported in publication PMC7862700, “An all-to-all approach to the identification of sequence-specific readers for epigenetic DNA modifications on cytosine”.

How the values were obtained:
Experiment in all cases: DAPPL (digital affinity profiling via proximity ligation, sequencing); 10 mM Tris-HCl pH 7.5, 50 mM NaCl, 1 mM DTT, 4% glycerol, room temperature, 30 min; GST-TFs on glutathione beads, 16-mer random dsDNA library, 0.1% formaldehyde crosslink after washing; high values mean tight binding
Conditions in all cases: protein: recombinant; tags: N-terminal GST; dsDNA, one strand shown
FLI1 = biological target: T1, FLI1 (Homo sapiens, UniProt Q01543 1-452)
T1 sequence: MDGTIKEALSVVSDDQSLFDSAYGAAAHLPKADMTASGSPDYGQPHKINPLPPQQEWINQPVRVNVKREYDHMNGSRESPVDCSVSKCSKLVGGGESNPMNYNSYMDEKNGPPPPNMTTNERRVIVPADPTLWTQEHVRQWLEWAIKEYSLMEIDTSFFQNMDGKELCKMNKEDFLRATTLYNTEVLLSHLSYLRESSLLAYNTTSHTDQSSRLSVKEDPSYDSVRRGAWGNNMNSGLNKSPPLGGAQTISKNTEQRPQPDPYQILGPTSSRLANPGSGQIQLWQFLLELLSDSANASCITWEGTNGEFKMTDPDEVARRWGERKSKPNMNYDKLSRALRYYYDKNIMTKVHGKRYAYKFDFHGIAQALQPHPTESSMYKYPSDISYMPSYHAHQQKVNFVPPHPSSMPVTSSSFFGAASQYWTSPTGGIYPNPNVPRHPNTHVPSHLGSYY
In short: (§1)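 GST fusions of human transcription factors were expressed in yeast and captured with glutathione beads. Once given DNA barcodes and pooled alongside a tag-only sample, they were incubated for 30 min at room temperature with 200 nmole of a random double-stranded 16-mer DNA library in Tris/NaCl/DTT/glycerol buffer, then washed, crosslinked (0.1% formaldehyde), proximity-ligated, PCR-amplified and sequenced on an Illumina NextSeq500. The binding signal of each hexamer is its read frequency for a factor divided by its frequency for the tag-only sample.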

ELK1 = biological target: T2, ELK1 (Homo sapiens, UniProt P19419 1-428)
T2 sequence: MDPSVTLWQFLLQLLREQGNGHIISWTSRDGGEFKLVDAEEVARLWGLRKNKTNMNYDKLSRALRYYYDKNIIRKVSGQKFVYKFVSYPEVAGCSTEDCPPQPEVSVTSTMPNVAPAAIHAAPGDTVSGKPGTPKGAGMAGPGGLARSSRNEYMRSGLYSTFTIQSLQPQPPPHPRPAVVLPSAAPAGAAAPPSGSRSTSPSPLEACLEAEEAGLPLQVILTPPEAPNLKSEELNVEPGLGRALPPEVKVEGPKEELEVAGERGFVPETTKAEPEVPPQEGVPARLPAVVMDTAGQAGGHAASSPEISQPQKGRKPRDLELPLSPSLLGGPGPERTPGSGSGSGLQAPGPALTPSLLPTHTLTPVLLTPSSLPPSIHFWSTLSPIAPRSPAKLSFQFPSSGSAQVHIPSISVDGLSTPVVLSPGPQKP
In short: as §1

GABPA = biological target: T3, GABPA (Homo sapiens, UniProt Q06546 1-454)
T3 sequence: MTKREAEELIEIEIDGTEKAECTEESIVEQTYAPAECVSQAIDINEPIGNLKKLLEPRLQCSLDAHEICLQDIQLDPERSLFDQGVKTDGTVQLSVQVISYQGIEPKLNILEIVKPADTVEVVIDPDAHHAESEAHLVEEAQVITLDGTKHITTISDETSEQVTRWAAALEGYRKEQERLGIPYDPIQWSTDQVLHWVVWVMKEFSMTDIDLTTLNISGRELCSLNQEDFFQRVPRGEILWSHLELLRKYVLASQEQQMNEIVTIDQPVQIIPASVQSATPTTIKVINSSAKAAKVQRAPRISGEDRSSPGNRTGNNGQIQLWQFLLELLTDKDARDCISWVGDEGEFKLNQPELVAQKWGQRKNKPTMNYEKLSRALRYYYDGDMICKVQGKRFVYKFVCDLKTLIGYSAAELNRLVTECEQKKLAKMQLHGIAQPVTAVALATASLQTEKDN
In short: as §1

ERG = biological target: T4, ERG (Homo sapiens, UniProt P11308 1-479)
T4 sequence: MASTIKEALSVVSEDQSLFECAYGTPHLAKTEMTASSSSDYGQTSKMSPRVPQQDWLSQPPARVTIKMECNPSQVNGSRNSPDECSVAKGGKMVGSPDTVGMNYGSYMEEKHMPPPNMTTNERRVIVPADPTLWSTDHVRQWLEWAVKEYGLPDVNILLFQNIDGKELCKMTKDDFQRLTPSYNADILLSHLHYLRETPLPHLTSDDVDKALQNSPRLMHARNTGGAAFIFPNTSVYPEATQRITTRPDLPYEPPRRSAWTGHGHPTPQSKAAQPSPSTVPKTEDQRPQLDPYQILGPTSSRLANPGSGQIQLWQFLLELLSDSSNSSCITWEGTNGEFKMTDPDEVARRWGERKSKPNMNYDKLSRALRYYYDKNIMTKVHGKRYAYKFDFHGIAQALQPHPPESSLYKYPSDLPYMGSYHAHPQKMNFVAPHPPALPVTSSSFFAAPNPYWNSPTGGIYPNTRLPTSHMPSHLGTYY
In short: as §1

ELF1 = ELF1 (Homo sapiens, UniProt P32519 1-619)
In short: as §1

EHF = biological target: T5, EHF (Homo sapiens, UniProt Q9NZC4 1-300)
T5 sequence: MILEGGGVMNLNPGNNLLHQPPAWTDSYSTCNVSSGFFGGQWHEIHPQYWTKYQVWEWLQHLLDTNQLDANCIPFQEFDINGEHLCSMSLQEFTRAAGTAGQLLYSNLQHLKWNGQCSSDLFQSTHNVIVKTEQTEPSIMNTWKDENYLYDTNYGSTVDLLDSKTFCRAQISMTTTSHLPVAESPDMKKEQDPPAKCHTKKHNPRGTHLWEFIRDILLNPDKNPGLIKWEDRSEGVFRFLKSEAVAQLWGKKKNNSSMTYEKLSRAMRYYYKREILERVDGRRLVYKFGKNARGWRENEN
In short: as §1

SPI1 = SPI1 (Homo sapiens, UniProt P17947 1-270)
In short: as §1

SPIB = SPIB (Homo sapiens, UniProt Q01892 1-262)
In short: as §1

ELK3 = biological target: T6, ELK3 (Homo sapiens, UniProt P41970 1-407)
T6 sequence: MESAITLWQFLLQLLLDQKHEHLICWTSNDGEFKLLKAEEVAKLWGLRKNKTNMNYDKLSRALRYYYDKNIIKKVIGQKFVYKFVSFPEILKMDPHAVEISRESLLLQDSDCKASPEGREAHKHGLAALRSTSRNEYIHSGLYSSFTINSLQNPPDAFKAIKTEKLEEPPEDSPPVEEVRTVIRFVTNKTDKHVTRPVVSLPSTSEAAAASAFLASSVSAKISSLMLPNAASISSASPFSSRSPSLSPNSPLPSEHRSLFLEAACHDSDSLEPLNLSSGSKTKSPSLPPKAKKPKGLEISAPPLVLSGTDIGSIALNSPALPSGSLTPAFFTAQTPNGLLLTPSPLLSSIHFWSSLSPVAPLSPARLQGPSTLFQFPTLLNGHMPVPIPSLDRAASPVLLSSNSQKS
In short: as §1

Chain of ELF1 (P32519 whole entry): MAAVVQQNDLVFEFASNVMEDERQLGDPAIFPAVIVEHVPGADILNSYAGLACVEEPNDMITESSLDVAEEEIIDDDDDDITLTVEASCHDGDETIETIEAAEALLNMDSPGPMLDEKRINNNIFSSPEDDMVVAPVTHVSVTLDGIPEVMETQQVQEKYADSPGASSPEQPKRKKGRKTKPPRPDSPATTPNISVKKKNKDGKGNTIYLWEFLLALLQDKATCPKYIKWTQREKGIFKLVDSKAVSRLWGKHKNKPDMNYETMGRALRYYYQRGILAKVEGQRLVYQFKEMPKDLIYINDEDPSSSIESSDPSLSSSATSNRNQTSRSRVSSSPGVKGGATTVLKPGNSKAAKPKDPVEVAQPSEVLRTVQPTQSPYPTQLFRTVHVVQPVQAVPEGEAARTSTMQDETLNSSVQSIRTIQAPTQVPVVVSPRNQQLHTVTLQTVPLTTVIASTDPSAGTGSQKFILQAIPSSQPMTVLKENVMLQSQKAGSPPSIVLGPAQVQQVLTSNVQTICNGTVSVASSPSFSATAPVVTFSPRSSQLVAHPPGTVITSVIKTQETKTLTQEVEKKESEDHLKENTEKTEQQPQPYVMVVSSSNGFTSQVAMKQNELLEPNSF
Chain of SPIB (Q01892 whole entry): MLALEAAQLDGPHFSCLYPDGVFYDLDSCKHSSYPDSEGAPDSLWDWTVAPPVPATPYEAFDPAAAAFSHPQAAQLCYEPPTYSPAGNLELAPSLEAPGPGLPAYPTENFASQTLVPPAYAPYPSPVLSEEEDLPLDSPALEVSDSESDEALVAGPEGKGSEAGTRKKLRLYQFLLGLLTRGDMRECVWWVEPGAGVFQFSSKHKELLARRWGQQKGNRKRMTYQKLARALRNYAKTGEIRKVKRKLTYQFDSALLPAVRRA

| Sequence | binding signal (FLI1) | binding signal (ELK1) | binding signal (GABPA) | binding signal (ERG) | binding signal (ELF1) | binding signal (EHF) | binding signal (SPI1) | binding signal (SPIB) | binding signal (ELK3) |
| --- | --- | --- | --- | --- | --- | --- | --- | --- | --- |
| TATACC | 1.29 fold enrichment (6-mer frequency, TF over GST control) | 1.31 fold enrichment (6-mer frequency, TF over GST control) | 1.18 fold enrichment (6-mer frequency, TF over GST control) | 1.2 fold enrichment (6-mer frequency, TF over GST control) | 1.18 fold enrichment (6-mer frequency, TF over GST control) | 1.21 fold enrichment (6-mer frequency, TF over GST control) | 1.05 fold enrichment (6-mer frequency, TF over GST control) | 1.27 fold enrichment (6-mer frequency, TF over GST control) | 1.16 fold enrichment (6-mer frequency, TF over GST control) |
| TGCCCT | 1.21 fold enrichment (6-mer frequency, TF over GST control) | 1.25 fold enrichment (6-mer frequency, TF over GST control) | 1.21 fold enrichment (6-mer frequency, TF over GST control) | 1.09 fold enrichment (6-mer frequency, TF over GST control) | 1.25 fold enrichment (6-mer frequency, TF over GST control) | 1.12 fold enrichment (6-mer frequency, TF over GST control) | 1.15 fold enrichment (6-mer frequency, TF over GST control) | 1.16 fold enrichment (6-mer frequency, TF over GST control) | 1.07 fold enrichment (6-mer frequency, TF over GST control) |
| GGTACT | 1.25 fold enrichment (6-mer frequency, TF over GST control) | 1.21 fold enrichment (6-mer frequency, TF over GST control) | 1.31 fold enrichment (6-mer frequency, TF over GST control) | 1.24 fold enrichment (6-mer frequency, TF over GST control) | 1.32 fold enrichment (6-mer frequency, TF over GST control) | 1.25 fold enrichment (6-mer frequency, TF over GST control) | 1.19 fold enrichment (6-mer frequency, TF over GST control) | 1.15 fold enrichment (6-mer frequency, TF over GST control) | 1.35 fold enrichment (6-mer frequency, TF over GST control) |
| TCTTCA | 1.43 fold enrichment (6-mer frequency, TF over GST control) | 1.19 fold enrichment (6-mer frequency, TF over GST control) | 1.16 fold enrichment (6-mer frequency, TF over GST control) | 1.16 fold enrichment (6-mer frequency, TF over GST control) | 1.33 fold enrichment (6-mer frequency, TF over GST control) | 1.14 fold enrichment (6-mer frequency, TF over GST control) | 1.21 fold enrichment (6-mer frequency, TF over GST control) | 1.27 fold enrichment (6-mer frequency, TF over GST control) | 1.27 fold enrichment (6-mer frequency, TF over GST control) |
| CACTGC | 1.45 fold enrichment (6-mer frequency, TF over GST control) | 1.46 fold enrichment (6-mer frequency, TF over GST control) | 1.32 fold enrichment (6-mer frequency, TF over GST control) | 1.41 fold enrichment (6-mer frequency, TF over GST control) | 1.44 fold enrichment (6-mer frequency, TF over GST control) | 1.58 fold enrichment (6-mer frequency, TF over GST control) | 1.38 fold enrichment (6-mer frequency, TF over GST control) | 1.44 fold enrichment (6-mer frequency, TF over GST control) | 1.51 fold enrichment (6-mer frequency, TF over GST control) |
| TTCCCC | 1.74 fold enrichment (6-mer frequency, TF over GST control) | 1.58 fold enrichment (6-mer frequency, TF over GST control) | 1.71 fold enrichment (6-mer frequency, TF over GST control) | 1.67 fold enrichment (6-mer frequency, TF over GST control) | 1.72 fold enrichment (6-mer frequency, TF over GST control) | 1.68 fold enrichment (6-mer frequency, TF over GST control) | 2.54 fold enrichment (6-mer frequency, TF over GST control) | 1.66 fold enrichment (6-mer frequency, TF over GST control) | 1.61 fold enrichment (6-mer frequency, TF over GST control) |
| CGGAAA | 1.89 fold enrichment (6-mer frequency, TF over GST control) | 2.13 fold enrichment (6-mer frequency, TF over GST control) | 1.88 fold enrichment (6-mer frequency, TF over GST control) | 2.63 fold enrichment (6-mer frequency, TF over GST control) | 1.87 fold enrichment (6-mer frequency, TF over GST control) | 2.31 fold enrichment (6-mer frequency, TF over GST control) | 1.89 fold enrichment (6-mer frequency, TF over GST control) | 2.22 fold enrichment (6-mer frequency, TF over GST control) | 2.28 fold enrichment (6-mer frequency, TF over GST control) |
| GTGTTT | 1.15 fold enrichment (6-mer frequency, TF over GST control) | 1.19 fold enrichment (6-mer frequency, TF over GST control) | 1.08 fold enrichment (6-mer frequency, TF over GST control) | 1.07 fold enrichment (6-mer frequency, TF over GST control) | 1.16 fold enrichment (6-mer frequency, TF over GST control) | 1.09 fold enrichment (6-mer frequency, TF over GST control) | 1.11 fold enrichment (6-mer frequency, TF over GST control) | 1.16 fold enrichment (6-mer frequency, TF over GST control) | 1.2 fold enrichment (6-mer frequency, TF over GST control) |
